Screening data deposited in PubChem by National Center for Advancing Translational Sciences (NCATS).
Pf growth 96h – inhibits malaria parasite growth, 96 h. hit rate 6.9% among 320,000. P. falciparum luciferase reporter growth, 96 h. AID 504834. Potency, µM (doses to about 28.7 µM), without a hit: at the highest dose activity change, negative = inhibition, most hits filed as inhibitors; note: potency is the fitted concentration of half-maximal effect; % is set by controls: 0 for no effect and ±100 for the full control effect
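P. falciparum expressing integrated firefly luciferase, in erythrocytes at 2% hematocrit, 0.05% parasitemia, incubated with compounds 96 h at 37 C, 5% CO2. Growth inhibition read as loss of luminescence; two-generation exposure targets delayed-death apicoplast inhibitors.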
Cycloheximide cs – counter-screen for Shiga toxin inhibitors: cycloheximide protein synthesis inhibition | cell reporter, cycloheximide protein synthesis inhibition counterscreen | max response, % | hit rate 12% among 300,000 | AID 2314; in the data active = max response mostly above about 13%, no sharp cut-off; inactive = mostly below about 14%; note: read at 38.3 µM for the half of the compounds with a filed dose; 0% is about no effect
FBPA Giardia inh – Giardia lamblia aldolase inhibition. Potency, µM (highest dose often 59.6 µM), for inactives: top-dose activity, negative = inhibition, most hits filed as inhibitors. purified Giardia FBPA. hit rate 0.71% among 290,000; note: potency is the fitted concentration of half-maximal effect; % is set by controls: 0 for no effect and ±100 for the full control effect; nearly all actives have a fitted effect of over 55% in size
Target sequence (A8B2U2 whole entry, looked up): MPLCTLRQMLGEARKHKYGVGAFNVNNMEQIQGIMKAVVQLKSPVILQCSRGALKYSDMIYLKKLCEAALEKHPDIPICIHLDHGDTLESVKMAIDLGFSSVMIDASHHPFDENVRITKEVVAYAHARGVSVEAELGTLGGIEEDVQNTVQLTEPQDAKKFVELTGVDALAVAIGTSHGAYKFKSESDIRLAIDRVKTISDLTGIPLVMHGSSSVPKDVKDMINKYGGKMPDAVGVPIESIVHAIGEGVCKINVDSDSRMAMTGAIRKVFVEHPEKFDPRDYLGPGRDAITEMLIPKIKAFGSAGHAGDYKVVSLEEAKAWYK
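40 nM FBPA preincubated 10 min at RT with compound (up to 57.5 uM final), then substrate plus GAPDH/TPI/NAD/arsenate coupling and diaphorase/resazurin added. Fluorescence read after 20 min at RT, 525/598 nm.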
Shiga inhibitor – Shiga toxin inhibition; Vero cells, Shiga toxin protein synthesis inhibition reporter; inhibition, % at 38.7 µM; hit rate 9.2% among 290,000; AID 2315; in the data active = inhibition mostly above about 28%, no sharp cut-off; inactive = mostly below about 43%; note: 0% is about no effect
Pf growth 48h – P. falciparum growth inhibition at 48 hours (one generation) | AID 504832 | hit rate 5.9% among 310,000 | Potency, µM (series often up to 28.7 µM), inactives show at the highest dose activity change, negative = inhibition, actives largely listed as inhibitors | P. falciparum luciferase growth in erythrocytes, 48 h; note: potency is the fitted concentration of half-maximal effect; % is set by controls: 0 for no effect and ±100 for the full control effect
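Parasite viability was followed by luminescence of a genomically integrated firefly luciferase. Cultures held 0.1% parasitemia at 2% hematocrit (final), incubated under 5% CO2 at 37 C.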
NS1 function inh – inhibitors of influenza NS1 protein function. Potency, µM (doses to about 46.1 µM), without a hit: top-dose activity, positive = more growth. hit rate 0.4% among 270,000; calls by dose curve; note: potency is the fitted concentration of half-maximal effect; actives are rising curves; nearly all actives have a fitted effect of over 50% in size
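In this qHTS, NS1 from influenza A is expressed in budding yeast, where it slows growth. Cells are switched from glucose to 2% galactose medium (pH 6.0, -URA), treated with compound, and growth recovery is read at OD600.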
* = called active by the depositor; ? = inconclusive; / = not tested or not shown; [ ] = remark or other dose. Shown are actives, neighbours in structure and some others; about 21% of the full set was active somewhere. Unless noted, calls come from the whole dose curve; as a rule, active = well fitted curve in the direction sought with a large enough effect; inconclusive = small, poorly fitted or top-dose-only effect, or another doubt; inactive = no such curve, though single readings can be large; an effect the other way counts as inactive or inconclusive.

SMILES	Pf growth 96h	Cycloheximide cs	FBPA Giardia inh	Shiga inhibitor	Pf growth 48h	NS1 function inh
O=C(c1cc2c(s1)CCCC2)N1CCC2(CC1)OCCO2	/	22*	-6%	76*	33%	-22%
O=C(C1CCN(S(=O)(=O)c2cccc3nsnc23)CC1)N1CCc2ccccc21	?	-2	-4%	22	-13%	-10%
C=C[C@@H]1[C@@H](C)[C@H](C)C(=O)C([C@H](O)C(C)C)[C@@H]1C (some centres undefined)	/	-4	7%	-8	/	/
CC1CCCC(NC(=O)C2CCN(S(=O)(=O)c3cccc4nonc34)CC2)C1C (centres undefined)	54%	-3	5%	-4	13%	7%
COc1ccccc1N1CCN(C(=O)c2cc3c(s2)CCC3)CC1	13µM*	5	-6%	7	/	-3%
O=C(c1ccc(-n2cnnn2)cc1)N(C1CCCCC1)C1CCCCC1	-15%	0	7%	-10	?	/
O=C(O)c1ccc(SSc2ccc(C(=O)O)cn2)nc1	/	/	/	/	/	-6%
Cc1ccc(SCc2nc(-c3ccncc3)no2)cc1	2%	20*	0%	66*	?	-9%
Cc1cc(NC(=O)c2cc(-c3ccc4c(c3)OCO4)on2)n(-c2ccccc2)n1	-4%	8	12%	26	-2%	-2%
COc1ccc(C(=O)N2CCC3(CCCN(c4cccc(-c5ccccc5)c4)C3)CC2)cc1	/	/	0%	/	/	/
O=C(Nc1ccnn1C1CCN(Cc2ccc(C#CCCO)cc2)CC1)c1cccc(F)c1	?	-3	/	-15	-17%	-4%
O=c1[nH]c2ccccc2nc1/C=C(\O)c1cccs1	104%	42*	15%	109*	99%	-32%
Cc1noc(C)c1-c1nc(NCCN2CCOCC2)c2ccccc2n1	/	/	-5%	/	/	/
Cc1ccc(-c2ccc(/C=N/NC(N)=S)o2)cc1	?	28*	-28%	58*	?	-57%
CN(Cc1ccccc1)C(=O)c1ccc2c(c1)OCCO2	/	11	0%	15	23%	-7%
CCC(=O)NC(=S)NNC(=O)COc1ccc(Br)cc1	9%	-2	8%	15	?	4%
CC(C)N1CCN(CCCc2ccccc2)CC1CCO (centres undefined)	13µM*	1	8%	-2	-8%	0%
c1ccc(CCNc2ccccc2)cc1	25%	21*	-17%	31	4%	2%
Oc1cc(NCc2cccnc2)ccc1-c1nc2ccccc2o1	/	53*	-5%	84*	-32%	-51%
O=C(Nc1ccccc1Cl)C1(c2ccccc2)CC1(Cl)Cl (centres undefined)	?	-1	0%	6	?	-17%
Cc1ccc(-c2noc(CCC(=O)NCCN3CCOCC3)n2)cc1	14%	-1	19%	-3	37%	-14%
COCCC(=O)N1CCC(Oc2ccc(C(=O)N3CCCCC3COC)cc2)CC1 (centres undefined)	?	1	/	4	14%	-1%
CCn1cc(C=C2C(=O)N(C)C(=O)N(C)C2=O)c2ccccc21	0.12µM*	-2	4%	/	-30%	5%
COCCCNC(=O)C(=O)NCCCOC(C)C	12µM*	-2	1%	17	3%	4%
O=C(NCCCN1CCCC1=O)c1ccc(Cl)c(S(=O)(=O)N2CCCCC2)c1	5.2µM*	/	/	/	8.3µM*	/
SMILES	Pf growth 96h	Cycloheximide cs	FBPA Giardia inh	Shiga inhibitor	Pf growth 48h	NS1 function inh
CCC1CCCCN1C(=O)COc1ccccc1NC(C)=O (centres undefined)	33%	3	-21%	42	-16%	/
COc1ccc(OCC(=O)Nc2ccc(N3CCN(C(=O)c4ccccc4)CC3)c(Cl)c2)cc1	-78%	9	/	-2	8.3µM*	-25%
O=C(NC1CC1)c1ccc(Cl)c(S(=O)(=O)N2CCOCC2)c1	0%	-2	0%	-9	?	5%
COc1ccc(OCC(=O)Nc2ccc3c(c2)C(=O)NC3=O)cc1	12µM*	-3	/	-21	21%	16%
CCOc1ccc(NS(=O)(=O)c2ccc(NC(=S)NC(C)=O)cc2)cc1	3.7µM*	-1	-4%	-11	?	4%
O=C(O)CC1(c2ccc(F)cc2)C2CC3CC(C2)CC1C3 (centres undefined)	0%	-3	3%	-11	-19%	-53%
CCOc1ccc(NC(=S)Nc2cccc3cnccc23)cc1	21%	14*	?	11	0%	-26%
Cn1c(-c2c(N)n(-c3ccccc3)c3nc4ccccc4nc23)nc2ccccc21	6.6µM*	5	19%	9	9.3µM*	16%
Cc1cccc(NC(=O)c2ccccc2OCC(=O)c2ccccc2)c1	20%[5.75 µM]	-4	0%	-11	17%	-5%
O=C(N/N=C\c1ccncc1)c1ccc(Cl)s1	13µM*	15	/	25	10%	-37%
Cc1cc(/C=C(\C#N)C(=O)NC2CCCCCC2)c(C)[nH]1	197%	35*	6%	46	36%	-1%
O=C(Nc1ccccc1)Nc1ccc2snnc2c1	3.3µM*	41*	-5%	58*	?	-48%
Cc1ccc(C(=O)OCC(=O)c2ccc(Cl)s2)s1	/	53*	-7%	83*	118%	-6%
O=C(N/N=C/c1ccc(Cl)cc1Cl)c1ccc2nc[nH]c2c1	?	24*	/	53*	?	-3%
C=CCOC(=O)C1=C[C@@H](c2ccc(Br)cc2)[C@H](CCCO)[C@@H](OCC)O1	9.3µM*	-2	-12%	-16	?	-5%
COc1ccc(-n2c(C)nn(C)c2=O)cc1	?	-6	-3%	-4	18%	-2%
CCCc1cc(=O)[nH]c(SCC(=O)N2CCN(S(=O)(=O)c3ccc(C)cc3)C2)n1	13µM*	-8	-8%	-13	/	?
CC(C)N=C1NN=C(c2cccs2)CS1	102%	35*	1%	54*	450%	/
O=c1oc2ccccc2c(Nc2cc3ccccc3cc2O)c1[N+](=O)[O-]	17%	53*	6.3µM*	111*	39%	0%
NC(=S)N/N=C/c1ccc(-c2ccccc2)o1	49%	24*	-11%	36*	?	/
Cc1ccccc1/C(N)=N/OC(=O)N1c2ccccc2Sc2ccccc21	10µM*	7	6%	7	?	-43%
Cc1ccc(NC(=O)c2sc3nc4c(c(-c5ccco5)c3c2N)CCC4)cc1	2.3µM*	6	-7%	18	?	?
CCC(NC(=S)NC1CCCCC1)c1ccc(C)cc1 (centres undefined)	7.4µM*	-2	11%	-3	?	-87%
